Compounds with a hit are over-represented: about 19% of the library has one in this group of screens.
DT40 TDP1 CPT = qHTS for Inhibitors of human tyrosyl-DNA phosphodiesterase 1 (TDP1): qHTS in cells in presence of CPT. chicken DT40 Tdp1-/-;hTDP1 cells + 20 nM CPT, ATP luminescence, 48 h. Potency, µM (doses to about 46.2 µM), without a hit: at the highest dose activity change, negative = growth inhibition, actives largely listed as inhibitors. 420,000 compounds, 12% hits; also: potency is read from the fitted curve at half-maximal effect; nearly all actives have a fitted effect of over 55% in size
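Chicken DT40 Tdp1-/- cells stably complemented with human TDP1 were seeded at 400 cells/well in medium containing 20 nM camptothecin, exposed to pin-transferred compounds, and grown at 37 °C for at least 48 hr. Viability was read as ATP luminescence.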
IL1B secr inh = qHTS for Inhibitors of Inflammasome Signaling: IL-1-beta AlphaLISA Primary Screen; THP-1 LPS/ATP IL-1B secretion, AlphaLISA, 16 h; hits give low values; activity change, % at 57.5 µM; 360,000 compounds, 4.7% hits; in the data active = activity change below about -50%; inconclusive = mostly about -30% to -49%
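THP-1 cells pretreated 1 hr with compounds (up to 57.5 uM final), then stimulated with LPS (250 ng/mL final) plus ATP (1.25 mM final); secreted IL-1B measured by AlphaLISA after 16 hr, decreased signal indicating inhibition.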
TDP1 cell noCPT = qHTS for Inhibitors of human tyrosyl-DNA phosphodiesterase 1 (TDP1): qHTS in cells in absence of CPT; DT40 Tdp1-/- hTDP1 cells, no CPT, ATP luminescence, 48 h; Potency, µM (highest dose often 46.2 µM), for inactives: at the top dose activity change, negative = growth inhibition, most hits filed as inhibitors; 420,000 compounds, 15% hits; also: potency is read from the fitted curve at half-maximal effect; nearly all actives have a fitted effect of over 55% in size
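Camptothecin absent (DMSO only). Human TDP1-complemented DT40 knockout cells, 400 cells/well, 37 °C for minimum 48 hr; ATP measured via CellTiter-Glo, 30 min dark incubation, luminescence.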
HT1080 IDH1KD tx = qHTS for induction of synthetic lethality in tumor cells producing 2HG: qHTS for the HT-1080-IDH1KD cell line | HT-1080 IDH1 knockdown viability, ATP luminescence, 48 h | Potency, µM (top dose mostly 46.1 µM), inactives show at the top dose activity, negative = toxicity, actives largely listed as cytotoxic | 360,000 compounds, 2% hits | AID 686971, 2013;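 also: potency is read from the fitted curve at half-maximal effect; 0% = DMSO wells and -100% = cell-free medium wells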
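Viability of IDH1-knockdown HT-1080 fibrosarcoma cells was assessed by CellTiter-Glo after 48 h at 37 °C with titrated compound; concentration-effect curves were classified by fit quality and response size.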
HT1080NT lethal = qHTS for induction of synthetic lethality in tumor cells producing 2HG: qHTS for the HT-1080-NT fibrosarcoma cell line; HT-1080-NT fibrosarcoma viability, CellTiter-Glo ATP luminescence, 48 h; Potency, µM (series often up to 46.1 µM), for the others: at the highest dose activity, negative = less viability, actives largely listed as cytotoxic; 360,000 compounds, 1.6% hits; AID 686970, 2013;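 also: NT is the 2HG producing partner of a matched IDH1 knockdown line; potency is read from the fitted curve at half-maximal effect; 0% = DMSO-treated cells and -100% = media-only wells without cells; nearly all actives have a fitted effect of over 55% in size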
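Fibrosarcoma NT cells, 750 per well in 5% FBS RPMI, were exposed to compound for 48 hours. Viability: CellTiter-Glo luminescence.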
Active calls of the source: *; ? = inconclusive; nt = no result shown; ! = a repeat was not active. Unless noted, calls follow the shape of the dose curve; as a rule, active = well fitted curve in the direction sought with a large enough effect; inconclusive = small, poorly fitted or top-dose-only effect, or another doubt; inactive = no such curve, though single readings can be large; an effect the other way counts as inactive or inconclusive. Unless noted, % is scaled to controls: 0 for no effect and ±100 for the full control effect.

SMILES	DT40 TDP1 CPT	IL1B secr inh	TDP1 cell noCPT	HT1080 IDH1KD tx	HT1080NT lethal
COc1ccc(-n2ncc3c(N4CCN(c5cccc(C)c5)C(C)C4)ncnc32)cc1 (centres undefined)	2.9µM*	nt	10µM*	nt	nt
O=C(O)C1CCN(S(=O)(=O)c2ccc(Cl)s2)CC1	-5%	24	3%	11%	8%
CC(=O)c1cccc(NC(=O)c2ccoc2C)c1	9%	43	-2%	25%	0%
COc1ccccc1C1c2[nH]c3ccccc3c2CCN1Cc1ccc(NC(C)=O)s1 (centres undefined)	?	-21	?	-8%	21%
COC(=O)C(=Cc1ccc(-c2ccsc2C(=O)OC)o1)C(=O)OC	-19%	nt	?	21µM*	?
COc1cc(CCC(=O)Nc2nnc(-c3cccnc3)s2)cc(OC)c1OC	8%	-16	-4%	17%	2%
Cc1cc(/C=C2\NC(=S)N(C)C2=O)ccc1N1CCCC1	?	-8	?	8%	8%
Cc1cc(C(=O)CSc2nnnn2-c2ccccc2)c(C)n1-c1ccc2c(c1)OCO2	23µM*	9	13µM*	-20%	-10%
CCCN(CCC)C(=O)C1CCN(c2cc(C)nc3c(-c4ccc(Cl)cc4)c(C)nn23)CC1	-27%	nt	?	nt	nt
CCCOC(=O)c1ccc(NC(=O)CSC2=Nc3ccccc3C3CC=NN23)cc1 (centres undefined)	23µM*	45	?	-1%	-1%
CCN(C(=O)COC(=O)CNC(=O)C1CCCCC1)c1ccccc1	4%	-2	6%	6%	7%
Cc1cccc(OCCNC(=O)c2cncc(Br)c2)c1	-20%	-8	?	-1%	2%
COc1ccc(CCNC(=O)c2cn3ccc(C)cc3n2)cc1OC	?	22	16µM*	1%	-5%
CCN1CCN(C(c2cccs2)C(C)NS(=O)(=O)c2ccc(Br)cc2)CC1 (centres undefined)	?	-4	26µM*	-1%	0%
COc1ccc2[nH]c3c4c(ccc3c2c1)C(=O)C=CC4=O	0.23µM*	-77*	0.26µM*	16µM*	13µM*
CCCCOCC(O)Cn1c(C)nc2ccccc21 (centres undefined)	-6%	-3	?	-4%	13%
COc1ccc(-c2c(-c3ccccc3OC)oc3ccccc23)cc1F	?	28	?	21%	0%
O=C(CSc1nn(-c2ccc(Cl)cc2)c(=S)s1)NCC1CCCO1 (centres undefined)	?	15	-27%	-4%	0%
COc1ccccc1NC(=O)CSc1nc2ncccc2[nH]1	-7%	7	-14%	-11%	6%
CCc1nn2c(=O)cc(COC(=O)C(CC)c3ccccc3)nc2s1 (centres undefined)	?	nt	-21%	nt	nt
O=C(Nc1ccc(N2C(=O)CCC2=O)cc1Cl)c1cccs1	8%	0	1%	23%	?
COc1cc(CN(C)c2ncnc3sccc23)ccc1OC(F)F	16µM*	0	12µM*	-25%	-22%
Nc1cc([N+](=O)[O-])ccc1Nc1ccccc1	15µM*	-103*	6.5µM*	-16%	1%
CCn1c(NC(=S)Nc2ccccc2)nc2ccccc21	5.2µM*	-9	4.6µM*	-14%	?
CCCCCCN1CCN(C2CN(C3CCCCC3)S(=O)(=O)C2)CC1 (centres undefined)	16µM*	-13	?	1%	12%
CCN(CC(=O)Nc1ccccc1OC)C(=O)CSCC(=O)Nc1ccc(OC)cc1	-1%	20	-7%	?	18µM*
COc1ccccc1N1CCN(S(=O)(=O)CCNC(=O)Cc2ccc(Cl)cc2)CC1	?	nt	23µM*	nt	nt

Screens from PubChem.
